In PubChem BioAssay (EPA / NIEHS) one finds outcome and AC50 data, which are given here for 7 compounds.

Test [1] in a line: APR_HepG2_CellCycleArrest_24hr: Apredica 24-hour HepG2 Assay for Cell Cycle Arrest (AID 2282905).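 Note: cell cycle arrest scored as ratio of 2N to 4N nuclear DNA content.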 Conditions: imaging, actives raise or lower the signal. The essentials: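 After 24 h exposure at 0.39–200 uM in 0.5% DMSO, fixed cells received Hoechst 33342 staining. Imaging quantified per-nucleus DNA content; gain or loss fitted against DMSO controls.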
The nature of test [2]: APR_HepG2_NuclearSize_24hr: Apredica 24-hour HepG2 Assay for Nuclear Size (AID 2282907). Particulars: high-content imaging, actives raise or lower the signal. The essentials:
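Nuclear size from Hoechst 33342-stained, formaldehyde-fixed HepG2 nuclei imaged by high-content microscopy, after 24 h dosing at ten concentrations from 0.39 to 200 uM in 0.5% DMSO; gain or loss relative to DMSO baseline.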

Test [3] can be described thus: APR_HepG2_CellLoss_24hr: Apredica 24-hour HepG2 Assay for Cell Loss (AID 2282908).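 For AC50: fit in both directions so a hit may be cell loss or gain.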 Particulars: high-content imaging. The essentials:
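Nuclei stained with Hoechst 33342 after formaldehyde fixation (3.7%) were imaged at 20x to count cells. Exposure lasted 24 hr, at ten concentrations from 0.39 to 200 uM in duplicate, with 0.5% v/v DMSO. Fit bidirectional, relative to DMSO.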

The nature of test [4]: APR_HepG2_MicrotubuleCSK_24hr: Apredica 24-hour HepG2 Assay for Microtubule CSK Stabilty (AID 2282909). Conditions: HepG2 microtubule cytoskeleton imaging, actives raise or lower the signal. In outline:
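Fixed HepG2 cells were stained for alpha-tubulin and imaged after 24 hr exposure to ten concentrations spanning 0.39–200 uM in 0.5% DMSO. Signal change was fitted in both directions relative to DMSO; taxol was the positive control.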

Test [5] in a line: APR_HepG2_MitoticArrest_24hr: Apredica 24-hour HepG2 Assay for Mitotic Arrest (AID 2282910). Particulars: high-content imaging, actives raise or lower the signal. In outline: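 Treatment lasted 24 hr in the human HepG2 line at 0.39–200 uM, solvent held at 0.5% DMSO. Fixed cells were stained with Hoechst 33342 and anti-phospho-histone H3, imaged at 20x, and analysed by gain- or loss-of-signal fitting against DMSO.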

Test [6] is described as follows: APR_HepG2_MitoMembPot_24hr: Apredica 24-hour HepG2 Assay for Mitochondrial Membrane Potential (AID 2282911). Particulars: imaging, actives raise or lower the signal. The essentials:
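HepG2 human liver cells were exposed 24 hr to compounds at 0.39–200 uM (final DMSO 0.5% v/v) in duplicate. MitoTracker Red CMXRos (250 nM, 30 min) was loaded before formaldehyde fixation; fluorescence was imaged by ArrayScan HCS and fitted bidirectionally versus DMSO.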

Test [7] can be described thus: APR_HepG2_MitoMass_24hr: Apredica 24-hour HepG2 Assay for Mitochondrial Mass (AID 2282912). Conditions: high-content imaging, actives raise or lower the signal. The essentials:
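Endpoint is MitoTracker Red CMXRos (250 nM, 30 min, pre-fixation) intensity from 20x high-content imaging, nuclei located by Hoechst. Human HepG2 cells received ten concentrations from 0.39 to 200 uM in 0.5% DMSO for 24 hr, duplicate wells. Bidirectional fit relative to DMSO.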

Test [8] is described as follows: APR_HepG2_CellCycleArrest_72hr: Apredica 72-hour HepG2 Assay for Cell Cycle Arrest (AID 2282914). Particulars: high-content imaging, actives raise or lower the signal. In outline: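 HepG2 cells were exposed to compounds at 0.39–200 uM (0.5% v/v DMSO final, duplicates) for 72 hr, fixed in 3.7% formaldehyde, permeabilized and stained with Hoechst 33342. Nuclear DNA content was quantified by high-content imaging; gain or loss of signal was fitted bidirectionally against DMSO.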

A short description of test [9]: APR_HepG2_CellLoss_72hr: Apredica 72-hour HepG2 Assay for Cell Loss (AID 2282915). Conditions: high-content imaging. In outline: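 HepG2 cells were exposed for 72 hr to compounds at 0.39–200 uM (ten concentrations, duplicate) in 0.5% v/v final DMSO. Nuclei were stained with Hoechst 33342 after 3.7% formaldehyde fixation, imaged at 20x, and counted; fits bidirectional versus DMSO.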

Test [10] is described as follows: APR_HepG2_P-H2AX_72hr: Apredica 72-hour HepG2 Assay for H2AX Phosphorylation (AID 2282916).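 Note: phospho-histone H2A.x immunostain intensity per cell marking DNA damage.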 Conditions: imaging, actives raise or lower the signal. In outline: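 Phospho-histone H2A.x immunofluorescence, multiplexed with Hoechst and c-Jun, quantified by high-content imaging. Compounds applied to HepG2 for 72 h across ten concentrations (0.39–200 uM, 0.5% DMSO), in duplicate; DMSO baseline.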

Test [11] can be described thus: APR_HepG2_MitoMembPot_72hr: Apredica 72-hour HepG2 Assay for Mitochondrial Membrane Potential (AID 2282917). Conditions: imaging, actives raise or lower the signal. In outline: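 HepG2 cells exposed 72 h to compounds at 0.39–200 uM (0.5% v/v DMSO, duplicates); MitoTracker Red CMXRos 250 nM loaded 30 min before 3.7% formaldehyde fixation, imaged by HCS fluorescence. Bidirectional fit versus DMSO.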

A short description of test [12]: APR_HepG2_MitoticArrest_72hr: Apredica 72-hour HepG2 Assay for Mitotic Arrest (AID 2282918). Particulars: high-content imaging, actives raise or lower the signal. The essentials: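 HepG2 cells were exposed for 72 hr to compound at 0.39–200 uM (10 concentrations, duplicate) in 0.5% v/v DMSO, fixed in 3.7% formaldehyde, immunostained for phospho-histone H3 with Hoechst 33342 and imaged by high-content fluorescence; bidirectional fits versus DMSO.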

Test [13] is described as follows: APR_HepG2_P-H2AX_24hr: Apredica 24-hour HepG2 Assay for H2AX Phosphorylation (AID 2282920). Particulars: high-content imaging, actives raise or lower the signal. The essentials: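 HepG2 human liver cells were exposed for 24 hr to compounds at 0.39–200 uM in duplicate, with 0.5% v/v DMSO final. Fixed cells were immunostained for phospho-histone H2A.x plus Hoechst 33342, imaged by HCS fluorescence, and fitted bidirectionally against DMSO.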

Test [14] can be described thus: APR_HepG2_StressKinase_72hr: Apredica 72-hour HepG2 Assay for Stress Kinase (AID 2282921). Conditions: HepG2 stress kinase (phospho-c-Jun) imaging, actives raise or lower the signal. The essentials:
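Stress kinase signal is phospho-c-Jun immunofluorescence (1:500 primary, Cy3 secondary) in fixed, permeabilized human HepG2 cells imaged at 20x. Exposure lasted 72 hr over ten concentrations from 0.39 to 200 uM, 0.5% DMSO, in duplicate. Bidirectional fit versus DMSO.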

Test [15] can be described thus: APR_HepG2_StressKinase_24hr: Apredica 24-hour HepG2 Assay for Stress Kinase (AID 2282922). Particulars: HepG2 stress kinase (phospho-c-Jun) imaging, actives raise or lower the signal. In outline:
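After 24 hr compound treatment (up to 200 uM, final DMSO 0.5% v/v), HepG2 cells are fixed and multiplex-labeled; phospho-c-Jun intensity is captured by high-content fluorescence imaging and analyzed relative to DMSO.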

Test [16] is described as follows: APR_HepG2_p53Act_72hr: Apredica 72-hour HepG2 Assay for p53 Activation (AID 2282923).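 Note: average cellular p53 protein immunofluorescence intensity in HepG2 cells.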 Conditions: high-content imaging, actives raise or lower the signal. In outline: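 After 72 h with compound (ten points, 0.39 to 200 uM, final DMSO 0.5% v/v), fixed HepG2 cells were labelled with sheep anti-p53 and Hoechst 33342 and imaged; gain or loss versus DMSO scored.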
The nature of test [17]: APR_HepG2_MitoMass_72hr: Apredica 72-hour HepG2 Assay for Mitochondrial Mass (AID 2282924).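 Note: MitoTracker Red CMXRos stain intensity per cell imaged as mitochondrial mass.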 Conditions: high-content imaging, actives raise or lower the signal. The essentials: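 Steps: treat HepG2 72 hr (0.39–200 uM, duplicate wells); load MitoTracker Red CMXRos, 250 nM, 30 min; fix with 3.7% formaldehyde, permeabilise with 0.5% Triton X-100; capture images, nuclei via Hoechst 33342; fit bidirectionally against DMSO.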

The nature of test [18]: APR_HepG2_MicrotubuleCSK_72hr: Apredica 72-hour HepG2 Assay for Microtubule CSK Stabilty (AID 2282919). Particulars: HepG2 microtubule cytoskeleton, high-content imaging, actives raise or lower the signal. The essentials:
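Ten-point dosing (0.39–200 uM, 0.5% DMSO) of HepG2 for 72 hr, with taxol as the cytoskeletal positive control. The cells were formaldehyde-fixed and then stained with alpha-tubulin/Cy5 and Hoechst. Imaging at 20x used a −2 um Z offset for tubulin.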

Test [19] is described as follows: APR_HepG2_p53Act_24hr: Apredica 24-hour HepG2 Assay for p53 Activation (AID 2282913).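 Note: p53 protein immunofluorescence averaged per cell in HepG2 with Hoechst nuclei.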 Particulars: high-content imaging, actives raise or lower the signal. The essentials:
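HepG2 cells exposed 24 hr to compounds at 0.39–200 uM (10 concentrations, duplicate), final DMSO 0.5% v/v. After formaldehyde fixation and Triton permeabilization, p53 was immunolabeled (sheep anti-p53, Cy5 secondary) with Hoechst 33342 nuclear counterstain, then imaged by high-content fluorescence microscopy.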

Test [20] is described as follows: APR_HepG2_NuclearSize_72hr: Apredica 72-hour HepG2 Assay for Nuclear Size (AID 2282925). Conditions: high-content imaging, actives raise or lower the signal. The essentials:
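Compounds (0.39–200 uM, final DMSO 0.5%) were applied to HepG2 for 72 hr. Cells were then formaldehyde-fixed, permeabilized and labelled with Hoechst 33342. Nuclear diameter was quantified from six images per well.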

Molecules are shown by their SMILES. Activity calls are given as the source filed them. Rule for the calls: active = hit-call score of the fitted dose curve at least 0.9, where 1 is the maximum; inactive = score below 0.9.

Consider `OCCCl`, for which the result in test [1], in test [2], in test [3], in test [4], in test [5] and in test [6] was inactive. Further, the compound was classed as inactive in test [7], in [8], in test [9], in test [10], in [11] and in [12]. Moreover, the compound was called inactive in test [13], in test [14], in test [15], in test [16] and in test [17].
Broadly, the AC50 is the concentration giving half of the maximal activity seen. Turning to `C[C@]12C=CC3=C4CCC(=O)C=C4CC[C@H]3[C@@H]1CC[C@@H]2O`, the call in test [1], in test [2], in test [4], in test [6], in test [7] and in test [8] was inactive. For the same compound, the call in [10], in test [11], in test [18], in test [13], in [14] and in test [15] was inactive. In addition, the result in test [17] was inactive. In addition, the AC50 was 26.1 µM (active) in test [3], 32.7 µM (active) in test [5], 21.7 µM (active) in test [9] and 20.8 µM (active) in test [12].
For `Clc1ccc(C(c2ccc(Cl)cc2)C(Cl)(Cl)Cl)cc1`, the half-maximal activity concentration (AC50) in test [2] is 56.5 µM (active); in test [3], 57.9 µM (active); in [5] it was 50.1 µM (active); in [6], 30.3 µM (active); in test [7], 44.4 µM (active); in test [19], 54.7 µM (active). For the same compound, the AC50 in [9] is 50.5 µM (active); in [10] it was 50.2 µM (active); in [11], 30.4 µM (active); in test [12], 42.6 µM (active); in test [13], 50.5 µM (active); in test [15], 51.9 µM (active). For the same compound, the compound was called inactive in [4], in test [8], in test [18], in [14], in test [16] and in test [17].
For `COC(=O)Nc1nc2ccccc2[nH]1`, the outcome in [2], in test [4], in test [6], in test [7], in [11] and in test [12] was inactive. Moreover, the call in test [18] was inactive. In addition, the AC50 in test [3] is 7.04 µM (active); in test [5] it was 3.45 µM (active); in [19], 3.13 µM (active); in [8], 13.4 µM (active); in test [9], 5.59 µM (active); in test [10], 5.9 µM (active). The AC50 is 5.54 µM (active) in [13]; 6.75 µM (active) in [14]; 36.3 µM (active) in test [15]; 2.8 µM (active) in [16]; 5.43 µM (active) in test [17]; 9.08 µM (active) in test [20].
Consider `Nc1ccc(Oc2ccc(N)cc2)cc1`, for which the compound was called inactive in test [2], in [3], in test [4], in test [5], in test [6] and in [7]. Also, the call in test [19], in test [8], in [9], in [10], in [11] and in test [12] was inactive. The result in [18], in [13], in [14], in test [15], in [16] and in [17] was inactive. Further, in test [20], the call was inactive.
`Cn1cc(-c2ccccc2)c(=O)c(-c2cccc(C(F)(F)F)c2)c1`: the result in test [2], in test [3], in [4], in [5], in test [6] and in [7] was inactive. In addition, the compound was called inactive in [19], in [10], in test [11], in test [12], in [13] and in [14]. The compound was classed as inactive in [15], in test [16], in [17] and in [20]. The AC50 in test [8] was 107 µM (active); in test [9], 64.3 µM (active).
In the case of `Cc1cccc(N)c1N`, the outcome in test [1], in test [2], in test [3], in [4], in test [5] and in [7] was inactive. Also, the result in [11], in test [14], in test [15], in test [16], in [17] and in [20] was inactive. Also, the AC50 in [6] was 99.9 µM (active); in test [8], 7.98 µM (active); in test [9], 14.1 µM (active); in [10], 56.3 µM (active); in test [12] it was 19.8 µM (active); in [13], 44.5 µM (active).
